# Only a selection was taken, and hits are over-represented in it overall.
# Methyltransferases – Primary Screen for Target Class Profiling of Small Molecule Inhibitors of Methyltransferases; purified enzyme, MTase-Glo SAH luminescence; active compounds read low; calls only at 40 µM; 25,000 tested, 3.9% active; AID 1745853, 2022; call rule not given here
#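 Each enzyme was assayed with SAM and its substrate. SAH formation detected by MTase-Glo luminescence; single-point 40 uM screen[…].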
# * marks the source's active call; other numbers are inactive results; i = inactive; + = active, no number; ! = not confirmed by another sample. On the % scale 0 is the no-effect control and ±100 the full control effect.
SMILES,Methyltransferases
CC(=O)Nc1cccc(C(=O)NCc2nn(Cc3ccccc3)c3ccccc23)c1,i
CC(C)OCCCn1c(=O)c2ccccc2n2c(=O)n(CC(=O)NCc3ccccc3)nc12,i
CC/C=C\CCO[C@@H]1O[C@H](CO)[C@@H](O)[C@H](O)[C@H]1O,+
CCCn1c(=O)c2ccc(C(=O)NC(C)C)cc2n2c(SCC(=O)NCc3ccccc3)nnc12,i
Nc1ncnc2c1ncn2[C@H]1O[C@@H](C(=O)N2CCN(CC(=O)Nc3cccc4c3CNC4=O)CC2)[C@H](O)[C@@H]1O,+
N#Cc1ccc(-c2cnc3[nH]cc(NC(=O)c4cccnc4)c3c2)cc1,+
Cc1ccc(NC(=O)CSc2nnc3n(CCC(C)C)c(=O)c4ccccc4n23)c(Cl)c1,i
CN1CCN(C(=O)c2ccc3cc(CCNc4ncnc5ccc(C#N)cc45)ccc3c2)CC1,+
CC1(C)CC[C@]2(C(=O)O[C@@H]3O[C@H](CO)[C@@H](O)[C@H](O)[C@H]3O)CC[C@]3(C)C(=CCC4[C@@]5(C)CC[C@H](O[C@H]6O[C@H](CO)[C@@H](O)[C@H](O[C@@H]7O[C@H](CO)[C@@H](O)[C@H](O)[C@H]7O)[C@H]6O)C(C)(C)C5CC[C@]43C)[C@@H]2C1 (stereo partly specified),i
CCCn1c(=O)c2ccc(Cl)cc2n2c(SCC(=O)Nc3ccc(F)cc3)nnc12,i
CC(=O)OC/C(=C/C(=O)O)CC[C@@H]1C(C=O)=CC[C@@H]2C(C)(C)CCC[C@@]12C,+
COC(=O)c1ncn2c1C(=O)N(Cc1ccccc1OC)C(C)(C(=O)NC1CCCCC1)C2 (stereo unspecified),i
COc1cc2ncnc(Nc3cccc(I)c3)c2cc1OC,+
COc1cccc(CNC(=O)Cn2c(=O)oc3cc(S(=O)(=O)N4CC(C)CC(C)C4)ccc32)c1 (stereo unspecified),i
CCCNC(=O)N1CCn2cccc2C1C(C)C (stereo unspecified),i
Cc1ccc(CNC(=O)Cn2ccc3cc(S(=O)(=O)N4CCC(C)CC4)ccc32)o1,i
CC1=CC(=O)CC(C)(C)C1CCC(C)OC1OC(COC(=O)c2cc(O)c(O)c(O)c2)C(O)C(O)C1O (stereo unspecified),+
CCCCN1C(=O)c2cc(C(=O)N3CCN(c4ccc(OC)cc4)CC3)nn2CC1(C)C(=O)NC1CCCC1 (stereo unspecified),i
CCn1c(=O)n(CC)c2cc(S(=O)(=O)N3CCN(c4cccc(C)c4)C(C)C3)ccc21 (stereo unspecified),i
CCC1Oc2ccc(NC(=O)Cc3ccc(OC)cc3)cc2CN(Cc2ccc3c(c2)OCO3)C1=O (stereo unspecified),i
COc1ccc(CCN2C(=O)c3cc4ccccc4n3CC2(C)C(=O)NC2CCCC2)cc1OC (stereo unspecified),i
Cc1ccc(NC(=O)Cn2nc3nc(Nc4ccc(C)cc4)ccn3c2=O)cc1,i
CC1=CC(=O)CC(C)(C)C1/C=C/C(C)O[C@@H]1O[C@H](CO)[C@@H](O)[C@H](O)[C@H]1O[C@@H]1OC[C@](O)(CO)[C@H]1O (stereo partly specified),i
CC(=O)OC/C(=C/C(=O)O)CC[C@@H]1C(CO)=CC[C@@H]2C(C)(C)CCC[C@@]12C,+
Cc1ccccc1Cn1nc2n(C(C)C)c(=O)c3ccc(C(=O)NCC(C)C)cc3n2c1=O,i
SMILES,Methyltransferases
CCC(C)NC(=O)c1ccc2c(=O)n(C)c3nn(CC(=O)Nc4ccccc4F)c(=O)n3c2c1 (stereo unspecified),i
Cc1ccccc1NC(=O)Cn1nc2n(CC(C)C)c(=O)c3ccc(C(=O)NC(C)C)cc3n2c1=O,i
Cc1cc(C)cc(N2C(=O)c3cc4sccc4n3CC2(C)C(=O)NC2CCCC(C)C2C)c1 (stereo unspecified),i
CC1(C(=O)NC2CCCCCCC2)Cn2c(ccc2-c2ccco2)C(=O)N1C1CCCC1 (stereo unspecified),i
CSc1ccc(CNC(=O)c2cc3n(n2)CC(C)(C(=O)NC2CCCCC2)N(C)C3=O)cc1 (stereo unspecified),i
O=C(O)CCc1cccc(O[C@@H]2O[C@H](CO)[C@@H](O)[C@H](O)[C@H]2O)c1O,+
COC(=O)C(C)(N)Cc1ccc(O)cc1 (stereo unspecified),i
O=C(Nc1ccc(F)cc1)N1CCn2cccc2C1Cc1ccccc1 (stereo unspecified),i
Cn1c(=O)c2ccc(C(=O)NC3CCCCC3)cc2n2c(=O)n(Cc3ccc(F)cc3)nc12,i
C[C@@H]1O[C@@H](O[C@@H]2CO[C@@H](O[C@H]3CC[C@@]4(C)C(CC[C@]5(C)C4CC=C4[C@@H]6CC(C)(C)CC[C@]6(C(=O)O[C@@H]6O[C@H](CO)[C@@H](O)[C@H](O)[C@H]6O)CC[C@]45C)[C@]3(C)CO)[C@H](O)[C@H]2O[C@@H]2O[C@H](CO)[C@@H](O)[C@H](O)[C@H]2O)[C@H](O)[C@H](O)[C@H]1O (stereo partly specified),i
COC(=O)c1cc2n(n1)CC(C)(C(=O)NC1CCCCCC1)N(c1cccc(SC)c1)C2=O (stereo unspecified),i
CCOc1ccc(CN2C(=O)c3cc4ccccc4n3CC2(C)C(=O)NCCCOC(C)C)cc1 (stereo unspecified),i
Cc1ccc(C)c(S(=O)(=O)c2nnn3c2nc(NCCc2c[nH]c4ccccc24)c2ccccc23)c1,i
CC1(C(=O)NC2CCCCCC2)Cn2c(nc3ccccc32)C(=O)N1Cc1ccccc1 (stereo unspecified),i
CCCCN1C(=O)c2ccc(-c3ccccc3)n2CC1(C)C(=O)NC1CCC(C)CC1 (stereo unspecified),i
CC1CCN(S(=O)(=O)c2ccc3c(ccn3CC(=O)NCC(C)c3ccccc3)c2)CC1 (stereo unspecified),i
CCc1cccc(NC(=O)Cn2nc3n(C(C)C)c(=O)c4ccc(C(=O)NC(C)CC)cc4n3c2=O)c1 (stereo unspecified),i
COc1ccccc1CNC(=O)C1(C)Cn2cnc(C(=O)Nc3cccc(Cl)c3C)c2C(=O)N1C1CC1 (stereo unspecified),i
O=C1c2ccccc2-c2nc3nnnn3nc21 (tested in a mixture with another compound),+
C=CCn1c(=O)c2ccc(C(=O)NC(C)C)cc2n2c(=O)n(CC(=O)Nc3ccc(C)cc3)nc12,i
CCN(CC)C(=O)c1ccc(Nc2nc(OCC3CCCCC3)c3[nH]cnc3n2)cc1,+
Cc1ccc(CNC(=O)C2(C)Cn3cnc(C(=O)NCCc4ccccc4)c3C(=O)N2C2CC2)cc1 (stereo unspecified),i
CCC1CCCCN1CCCN1C(=O)c2cc3sccc3n2CC1(C)C(=O)NC1CCCCCC1 (stereo unspecified),i
CCc1ccc(CNC(=O)c2ccc3c(=O)nc4c(-c5ccc(OC)cc5)n[nH]n4c3c2)cc1,i
COC(=O)c1cccc(Nc2ncnc3ccc(C)cc23)c1,i
SMILES,Methyltransferases
COc1ccc(N2C(=O)c3cc(C(C)(C)C)nn3CC2(C)C(=O)NC2CCCCCC2)cc1 (stereo unspecified),i
O=C(CCCc1nnc2n3nc(-c4ccccc4)nc3c3ccccc3n12)N1CCN(C2CCCCC2)CC1,i
Cn1c2c(c3ccccc31)C(C(=O)NCc1ccc(F)cc1)N(c1cccc(C(F)(F)F)c1)C(=O)CS2 (stereo unspecified),i
Cn1cc(CN2CCN(c3ccc(C#N)cn3)CC2)c(-c2ccccc2)n1,i
CC1(C)CCCC2(C)C1C(O)C=C(CO)C2(O)CO (stereo unspecified),i
C=C1C(=O)OC2CC(C)C(CCC(C)=O)=CCC12 (stereo unspecified),i
CCc1ccccc1NC(=O)Cn1nc2cc(C)nc(Nc3ccc(F)cc3)n2c1=O,i
OCC(O)c1cc2n(n1)CCN(Cc1ccccc1Cn1cccn1)C2 (stereo unspecified),i
COc1cc(Cl)c(NS(=O)(=O)c2ccc3c(c2)NC(=O)CC(=O)N3)c(OC)c1,i
CCCn1c(=O)c2ccccc2n2c(=O)n(Cc3cc(C)ccc3C)nc12,i
CCCn1c(=O)c2ccc(C(=O)NC3CCCC3)cc2n2c(=O)n(CC(=O)c3ccc(Cl)cc3)nc12,i
C=Cc1ccc(CSc2nnc3n(Cc4ccccc4)c(=O)c4ccccc4n23)cc1,i

# Screening results from PubChem BioAssay.
